Consider 40 compounds from PubChem BioAssay AID1347172 (National Center for Advancing Translational Sciences (NCATS), 2019).

Records with an inconclusive call do not appear. The source made the active and inactive calls. The call rests on the fitted dose curve; in most records, active means well fitted inhibition curve with a large enough effect; inconclusive means small, poorly fitted or top-dose-only effect; inactive means flat fitted curve, though single readings scatter.

The nature of this assay: Secondary qRT-PCR qHTS assay for selected Zika virus inhibitors. The following applies: Vero cells ZIKV infection, NS5 RNA qRT-PCR, 24 h; series mostly up to 32.6 µM; activity change, negative = inhibition: at the top concentration. The text has this:
Assay Submitters (PI): Avindra Nath, Ph.D., National Institute of Neurological Disorders and Stroke (NINDS), Bethesda, MD Radhakrishnan Padmanabhan, Ph.D., Georgetown University (GU), Washington D.C. Zika Virus causes congenital defects, including microcephaly and is associated with Guillain-Barre syndrome, eningoencephalitis and myelitis in infected adult. […] Using a target-based approach, we hope to establish a screening paradigm to uncover novel, cell-active NS2B-NS3 protease (Zika Virus) specific inhibitors from NCATS' collection of small molecules using qHTS. […] Four assay panel was created to identify potential Zika Virus inhibitors. Namely, (1) GU unlinked NS2B-NS3 AMC tagged protease qHTS, (2) GU unlinked NS2B-NS3 Rhodamine tagged protease qHTS, (3) NINDS linked NS2B-NS3 AMC tagged protease qHTS, (4) NINDS linked NS2B-NS3 Rhodamine tagged protease qHTS. Inhibitors of the Zika virus primary screens are confirmed using qRT-PCR secondary assays, qRT-PCR mCherry orthogonal assay, and qRT-PCR viability counterscreen. Early Translation Branch (ETB) National Center for Advancing Translational Sciences (NCATS), Rockville, MD National Institute of Health (NIH), Bethesda, Maryland
384-well ZIKV qRT-PCR Assay: Vero cells were treated with the indicated compounds at different concentrations, infected with ZIKV (MOI=1) and incubated at 37 degrees C for 3 hours to permit virus invasion. After 3 hr, supernatant was removed, and cells were washed once to remove extracellular virus. After a further 21 hr incubation, infected cells were washed three times with cold PBS (4 degrees C). Plates were then process using the TaqmanGene Expression Cells-to-Ct Kit (ThermoFisher Scientific) following the manufactures protocol. Primers directed to the NS5 sequence (F-[…]; R-GCTCGGCCAATCAGTTCA) along with Taqman probe (FAM-[…]-BHQ; Biosearch Technologies) were used to quantify drug inhibition of viral load. Reactions were run at initial 95 degrees C for 10 min, then 40 cycles of 95 degrees C for 20 sec and 60 degrees C for 40 sec using a LightCycler 480 (Roche). Relative viral copy numbers were generated by normalizing to cells treated with vehicle.
(Real-time PCR tracks product formation cycle by cycle.)
`Oc1c(Cl)cc(Cl)c(Cl)c1Cc1c(O)c(Cl)cc(Cl)c1Cl`: the Potency was 35.5 µM (active).

For `N#CC1C(=O)Nc2scc(-c3ccc(-c4ccccc4O)cc3)c2C1=O` (stereo not given), the “activity change, negative = inhibition” value was -0.434% (inactive).

Take `O=C1NC(=O)/C(=C/c2cccc(C(F)(F)F)c2)S1`: the “activity change, negative = inhibition” value was -8.11% (inactive).

For `CC1=C(C(=O)OCc2ccccc2)C(c2ccc(-c3ccccc3)cc2)NC(=O)N1CCCCCC(=O)O` (stereo not given), the “activity change, negative = inhibition” value was -14% (inactive).

As for `O=C(O)c1c(Sc2ccccc2)c2cc(Cl)ccc2n1Cc1ccc(Cl)cc1`, the “activity change, negative = inhibition” value is -24.4% (inactive).

Consider `Cc1ccc2[nH]c(=O)c(C3=NN(C(=O)CCC(=O)O)C(c4ccc(Br)cc4)C3)c(-c3ccccc3)c2c1` (stereo not given), for which the “activity change, negative = inhibition” value was 6.96% (inactive).

`CC1CCN(C(c2ccc(F)cc2)c2ccc(C(C)C(=O)O)cc2-c2ccc(C(F)(F)F)cc2)CC1` (stereo not given): the Potency was 14.1 µM (active).

Take `COc1c(C)c2c(c(O)c1C/C=C(\C)CCC(=O)O)C(=O)OC2`: the “activity change, negative = inhibition” value is -10.2% (inactive).

Consider `CN(C)[C@@H]1C(=O)C(C(N)=O)=C(O)[C@@]2(O)C(=O)C3=C(O)c4c(O)ccc(Cl)c4[C@@H](O)[C@H]3C[C@@H]12`, for which the “activity change, negative = inhibition” value is -4.42% (inactive).

Take `CCOC(=O)c1ccc(NC(=O)CSc2nc(-c3ccc(F)cc3)cc(C(F)(F)F)c2C#N)cc1`: the “activity change, negative = inhibition” value was -18.9% (inactive).

In the case of `O=C(O)c1ccc(CCCc2ccc(OCCc3ccc(F)cc3)cc2)o1`, the “activity change, negative = inhibition” value was -0.859% (inactive).

As for `CC(C)c1onc(-c2c(Cl)cccc2Cl)c1COc1ccc(/C=C/c2cccc(C(=O)O)c2)c(Cl)c1`, the Potency is 11.2 µM (active).

Regarding `Nc1ccn([C@@H]2O[C@H](CO)[C@@H](O)C2(F)F)c(=O)n1`, the “activity change, negative = inhibition” value was -11.6% (inactive).

Turning to `O=C(N/N=C/c1ccc(O)c(O)c1)c1cc2ccccc2cc1O`, the “activity change, negative = inhibition” value is -17.4% (inactive).

As for `CCOC(=O)c1ccc(N2C(=O)c3n[nH]c(-c4cccs4)c3C2c2ccc(C(C)(C)C)cc2)cc1` (stereo not given), the Potency is 3.55 µM (active).

For `CCc1oc2ccccc2c1C(=O)c1cc(Br)c(O)c(Br)c1`, the “activity change, negative = inhibition” value was -19.8% (inactive).

For the compound `CCOc1nc2cccc(C(=O)OC(C)OC(=O)OC3CCCCC3)c2n1Cc1ccc(-c2ccccc2-c2nn[nH]n2)cc1` (stereo not given), the Potency was 12.6 µM (active).

Regarding `CC(C)c1cc(C(C)C)c(CC(=O)NS(=O)(=O)Oc2c(C(C)C)cccc2C(C)C)c(C(C)C)c1`, the Potency was 10 µM (active).

`CC[C@H](C)[C@H]1O[C@]2(CC[C@@H]1C)C[C@@H]1C[C@@H](C/C=C(\C)[C@@H](O[C@H]3C[C@H](OC)[C@@H](O[C@H]4C[C@H](OC)[C@@H](O)[C@H](C)O4)[C@H](C)O3)[C@@H](C)/C=C/C=C3\CO[C@@H]4[C@H](O)C(C)=C[C@@H](C(=O)O1)[C@]34O)O2`: the Potency is 3.98 µM (active).

On to `COc1ccc(NS(=O)(=O)c2ccc(NS(=O)(=O)c3ccc4c(c3)OCCO4)cc2)cc1`, for which the “activity change, negative = inhibition” value was -8.78% (inactive).

For the compound `O=C(O)c1cccc(-c2ccc(-c3cn(C(=O)N4CCCCC4Cc4ccccc4)nn3)cc2)c1` (stereo not given), the “activity change, negative = inhibition” value is -2.59% (inactive).

With `Cc1nc(C2CCCCC2)c(-c2ccc(S(N)(=O)=O)c(F)c2)o1`, the “activity change, negative = inhibition” value is -1.51% (inactive).

Take `CN(Cc1ccc(C(=O)O)cc1)c1ccc(OCc2c(-c3c(Cl)cccc3Cl)noc2C2CC2)nc1C(F)(F)F`: the Potency is 14.1 µM (active).

As to `CN(C)[C@@H]1C(=O)C(C(N)=O)=C(O)[C@@]2(O)C(=O)C3=C(O)c4c(O)cccc4C[C@H]3C[C@@H]12`, the “activity change, negative = inhibition” value was 9.04% (inactive).

`CC(C)c1cccc2c(-c3ccccc3)cc(-c3ccc(-c4ccc(C(=O)O)cc4)[nH]3)nc12`: the Potency is 10 µM (active).

With `CC(C)c1ccc2c(c1)c(SC(C)(C)C)c(CC(C)(C)C(=O)O)n2Cc1ccc(Cl)cc1`, the Potency is 10 µM (active).

Turning to `CC1(C)CC[C@]2(C(=O)O)CC[C@]3(C)C(=CCC4[C@@]5(C)C[C@@H](O)[C@H](O)C(C)(C)C5CC[C@]43C)C2C1` (stereo not given in full), the “activity change, negative = inhibition” value is -5.81% [at 16.3 µM] (inactive).

As to `N#Cc1ccc(N2N=C3c4ccc(C(=O)O)cc4CC[C@@H]3[C@@H]2C2CCCC2)cc1Cl`, the “activity change, negative = inhibition” value was -22.2% (inactive).

Take `COc1cc(C(=O)NS(=O)(=O)c2ccccc2C)ccc1Cc1cn(C)c2ccc(NC(=O)OC3CCCC3)cc12`: the “activity change, negative = inhibition” value is 0.303% (inactive).

In the case of `COc1ccccc1-c1cccc(-c2c(O)c3cc(C#N)c(Cl)cc3[nH]c2=O)c1`, the “activity change, negative = inhibition” value is -5.94% (inactive).

For `O=C(O)c1ccc(-n2nc(-c3ccccc3O)nc2-c2ccccc2O)cc1`, the “activity change, negative = inhibition” value is 15.9% (inactive).

For `CC(C)(O)c1ccccc1CC[C@@H](SCC1(CC(=O)O)CC1)c1cccc(/C=C/c2ccc3ccc(Cl)cc3n2)c1`, the “activity change, negative = inhibition” value was 2.54% (inactive).

In the case of `C=C1c2cccc(O)c2C(O)=C2C(=O)[C@]3(O)C(O)=C(C(N)=O)C(=O)[C@@H](N(C)C)[C@@H]3[C@@H](O)[C@H]12`, the Potency entry was “inactive”.

As to `COc1cc(C(=O)O)ccc1NC(=O)[C@@H]1N[C@@H](CC(C)(C)C)[C@](C#N)(c2ccc(Cl)cc2F)[C@H]1c1cccc(Cl)c1F`, the Potency is 12.6 µM (active).

`CCCCCCCOc1cc2c(cc1/C(C)=C/c1ccc(C(=O)O)cc1)C(C)(C)CCS2(=O)=O`: the Potency is 14.1 µM (active).

Take `COc1cc(C)c(C(=O)OC2C(C)OC(OC3CCC(C)C4C3C=C(C)C3/C(C)=C\CC/C(C)=C/C5(C)C=C(C(=O)O)C(C)CC56OC(=O)/C(=C(\O)C34C)C6=O)C(O)C2O)c(OC)c1` (stereo not given): the activity change, negative = inhibition is -1.08% [at 8.13 µM] (inactive).

Consider `N#CC1(c2cccc(C(=O)Nc3cc(Oc4ccc5nc(NC(=O)C6CC6)sc5n4)ccc3F)c2Cl)CC1`, for which the “activity change, negative = inhibition” value is 3.94% (inactive).

Take `O=C(O)Cc1cc(I)c(Oc2ccc(O)c(I)c2)c(I)c1`: the “activity change, negative = inhibition” value was -13.6% (inactive).

In the case of `Cc1ccn(-c2ccc(-c3ncco3)cc2)c(=O)c1-c1ccc2nc(N)ncc2c1`, the “activity change, negative = inhibition” value is -6.39% (inactive).

For `CC1(C)CCC(C)(C)c2cc3c(cc21)Sc1ccccc1N=C3c1ccc(C(=O)O)cc1`, the “activity change, negative = inhibition” value was -2.06% (inactive).
